The results in this text go back to PubChem BioAssay AID1345085 (National Center for Advancing Translational Sciences (NCATS), 2018).

Results filed as inconclusive are left out. Activity calls are given as the source filed them. The call rests on the fitted dose curve; in most records, active means well fitted cell-killing curve with a large enough effect; inconclusive means small, poorly fitted or top-dose-only effect, or effect the other way; inactive means no such curve, though single readings can be large or run the other way. *1 amine or outer side, *2 acyl side, *3 side chain or, on linkers, in order; H or OH if unused. Where a SMILES comes first, the peptide text is derived from it. Bridges are numbered along the chain shown (N, C = ends). Roman numbers before positions name the chains, in order. [ ]: non-standard residue; d: D form. Actinocin(9to1) = Cc1c2oc3c(C)ccc(C(=O)[*:1])c3nc-2c(C(=O)[*:2])c(N)c1=O; NMeV = CN[C@H](C(=O)O)C(C)C; Sar = CNCC(=O)O
Potency means the concentration at half of the fitted maximal effect.

In the test the test system is PA-1. The experiment in a line: Confirmatory qHTS for gynecologic anti-cancer compounds from libraries of approved drugs and bioactive compounds. Further: nearly all actives have a fitted effect of over 55% in size. The settings on record: gynecologic cancer cell panel viability, ATPlite luminescence, 48 h; series mostly up to 57.6 µM. Put shortly: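 1,000 cells/well; 16 h pre-incubation 37 C, 5% CO2; pin-transferred cpd in DMSO, 11 conc (1:3), 57.5 uM–0.977 nM; 48 h; ATPlite, 15 min RT; luminescence → IC50.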
In general terms: qHTS replaces the single test concentration by a dilution series.
Turning to `O=C1N(c2ccccc2)c2ccccc2C1(Cc1ccncc1)Cc1ccncc1`, the Potency result was “inactive”.
With `COc1c(C)c2c(c(O)c1C/C=C(\C)CCC(=O)OCCN1CCOCC1)C(=O)OC2`, the Potency is 0.485 µM (active).
Consider `Cc1nc(NC(=O)N2CCCC2C(N)=O)sc1-c1csc(C(C)(C)C)n1` (stereo not given), for which the Potency was 27.3 µM (active).
Turning to `O=C(CCCCCCNC(=O)c1cnc(N(c2ccccc2)c2ccccc2)nc1)NO`, the Potency is 3.06 µM (active).
The result for `COc1cc(N2CCC(N(C)C)CC2)ccc1Nc1ncc(Cl)c(Nc2ccccc2P(C)(C)=O)n1` reads 6.11 µM (active); that for `Cc1nc(Nc2n[nH]c3c2CN(C(=O)NC(CN(C)C)c2ccccc2)C3(C)C)c2sccc2n1` (stereo not given), 0.0243 µM (active); that for `CNCc1ccc(-c2[nH]c3cc(F)cc4c3c2CCNC4=O)cc1`, 19.3 µM (active).
With `Cc1csc(NC(=O)c2sc3nc4c(c(C(F)(F)F)c3c2N)CCC4)n1`, the Potency was 3.43 µM (active).
For the compound `CC[C@@]1(O)C(=O)OCc2c1cc1n(c2=O)Cc2cc3cc(O)ccc3nc2-1`, the Potency is 0.109 µM (active).
The result for `Cc1cnc(CNC(=O)c2c(=O)c3ccc(N4CCCN(C)CC4)nc3n3c2sc2ccccc23)cn1` reads 1.11 µM (active).
With `COc1ccc(CCC(=O)c2c(O)cc(O[C@@H]3O[C@H](CO)[C@@H](O)[C@H](O)[C@H]3O[C@@H]3O[C@@H](C)[C@H](O)[C@@H](O)[C@H]3O)cc2O)cc1O`, the Potency result is “inactive”.
On to `O=c1[nH]c(=O)n([C@H]2C[C@H](O)[C@@H](CO)O2)cc1C(F)(F)F`, for which the Potency is 1.93 µM (active).
For the compound `CN1CCN(c2ccc(OC(F)(F)F)c(Nc3ncc4c(n3)-c3c(c(C(N)=O)nn3CCO)CC4)c2)CC1`, the Potency was 0.153 µM (active).
Turning to `CCN1CCN(Cc2ccc(-c3cc4c(NC(C)c5ccccc5)ncnc4[nH]3)cc2)CC1` (stereo not given), the Potency was 24.3 µM (active).
`COc1ccc2c(c1OC)C(=O)O[C@@H]2[C@H]1c2c(cc3c(c2OC)OCO3)CCN1C`: the Potency is 24.3 µM (active).
As for `CC[C@H](CC#N)OC(=O)N[C@@H](C)c1cccc(NC(=O)Nc2ccc(-c3cnco3)c(OC)c2)c1`, the figure is 0.217 µM (active); as for `Nc1nc(Cl)nc2c1ncn2C1OC(CO)C(O)C1F` (stereo not given), 0.685 µM (active).
`Cn1cc(-c2ccc3ncc(Cc4ccc5ncccc5c4)n3n2)cn1`: the Potency result is “inactive”.
Regarding `CC(C)C[C@H](NC(=O)[C@H](CCc1ccccc1)NC(=O)CN1CCOCC1)C(=O)N[C@@H](Cc1ccccc1)C(=O)N[C@@H](CC(C)C)C(=O)[C@@]1(C)CO1`, the Potency was 2.43 µM (active).
As for `NCCOc1cc(C(=O)Nc2cc(OCCN)c3ccccc3n2)nc(C(=O)Nc2cc(OCCN)c3ccccc3n2)c1`, the figure is 19.3 µM (active).
Regarding `CCn1cc(-c2ccnc3[nH]c(-c4cccc(CN(C)C)c4)cc23)c(-c2ccc(NC(=O)N(C)C)cc2)n1`, the Potency was 8.41 µM (active).
As for `CO[C@@]12[C@H](COC(N)=O)C3=C(C(=O)C(C)=C(N)C3=O)N1C[C@@H]1N[C@@H]12`, the Potency result is “inactive”.
For `O=C(NOC[C@H](O)CO)c1ccc(F)c(F)c1Nc1ccc(I)cc1F`, the Potency is 3.85 µM (active).
Turning to `NC(=O)Nc1cc(-c2cccc(F)c2)sc1C(=O)NC1CCCNC1` (stereo not given), the Potency was 1.72 µM (active).
The result for `COc1cccc2c1C(=O)c1c(O)c3c(c(O)c1C2=O)C[C@@](O)(C(=O)CO)C[C@@H]3O[C@H]1C[C@H](N)[C@H](O)[C@H](C)O1` reads 0.432 µM (active); that for `Cc1c2oc3c(C)ccc(C(=O)N[C@@H]4C(=O)N[C@H](C(C)C)C(=O)N5CCC[C@H]5C(=O)N(C)CC(=O)N(C)[C@@H](C(C)C)C(=O)O[C@@H]4C)c3nc-2c(C(=O)N[C@@H]2C(=O)N[C@H](C(C)C)C(=O)N3CCC[C@H]3C(=O)N(C)CC(=O)N(C)[C@@H](C(C)C)C(=O)O[C@@H]2C)c(N)c1=O` (I: T[dV]P[Sar][NMeV] / II: T[dV]P[Sar][NMeV]; ester I:1-I:C, II:1-II:C; linker I:N-II:N via Actinocin(9to1)), 0.0968 µM (active).
As for `O=c1cc(CN2CCOCC2)occ1OCCCCCSc1ccnc2cc(C(F)(F)F)ccc12`, the figure is 8.63 µM (active); as for `CN(c1nccc(=O)[nH]1)C1CCN(c2nc3ccccc3n2Cc2ccc(F)cc2)CC1`, “inactive”.
With `COc1cc(C(=O)N2CCC(N3CCN(C)CC3)CC2)ccc1Nc1ncc2c(n1)N(C)c1ccccc1C(=O)N2C`, the Potency was 9.68 µM (active).
As for `CC[C@]1(O)C[C@@H]2CN(CCc3c([nH]c4ccccc34)[C@@](C(=O)OC)(c3cc4c(cc3OC)N(C)[C@H]3[C@@](O)(C(=O)OC)[C@H](OC(C)=O)[C@]5(CC)C=CCN6CC[C@]43[C@@H]65)C2)C1`, the figure is 0.109 µM (active).
